Tb PFK block = T. brucei PFK enzyme inhibition; Potency, µM (titrated, usually from 57.5 µM), for the others: at the top dose activity, negative = inhibition, actives largely listed as inhibitors; 0.17% of 330,000 active; O15648; T. brucei PFK, ADP-Glo luminescence;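 note: 0% = uninhibited 1x PFK enzyme wells and -100% = no-enzyme wells; nearly all actives have a fitted effect of over 60% in size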
Target sequence (O15648 whole entry, looked up): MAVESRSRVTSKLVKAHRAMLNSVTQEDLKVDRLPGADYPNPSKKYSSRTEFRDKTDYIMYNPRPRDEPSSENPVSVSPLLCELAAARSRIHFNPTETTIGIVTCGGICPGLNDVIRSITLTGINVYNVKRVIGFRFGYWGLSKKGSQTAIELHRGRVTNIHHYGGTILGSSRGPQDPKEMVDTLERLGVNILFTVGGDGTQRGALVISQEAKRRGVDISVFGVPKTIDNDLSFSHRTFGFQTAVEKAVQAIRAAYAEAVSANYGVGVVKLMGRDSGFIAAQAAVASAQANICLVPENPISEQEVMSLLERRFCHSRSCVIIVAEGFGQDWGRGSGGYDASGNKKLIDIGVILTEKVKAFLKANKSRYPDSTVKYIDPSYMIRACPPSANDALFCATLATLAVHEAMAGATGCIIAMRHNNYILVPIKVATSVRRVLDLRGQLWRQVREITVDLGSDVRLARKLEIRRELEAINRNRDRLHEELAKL
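Activity is normalized to no-enzyme wells (full inhibition) and 1.25 nM enzyme wells (no inhibition). Reaction: 0.5 mM F6P, 0.1 mM ATP, 45 min RT, ADP-Glo luminescence; concentration-response curves fitted and classed by quality.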
Pin1 inh = blocks the human prolyl isomerase Pin1; 0.009% of 390,000 active; AID 504891; Pin1 FP peptide displacement, HiFluor488, 10 min; Q13526; Potency, µM (series often up to 115 µM), for the others: at the highest dose activity, negative = inhibition, hits mostly inhibitors; active = well fitted inhibition curve with a large enough effect in the polarisation, with a control signal flat, not every such curve was filed as active; inconclusive = small, poorly fitted or top-dose-only effect, or effect the other way, or a change in a side signal; inactive = no such curve, though single readings can be large or run the other way; the % refers to the polarisation; note: % is set by controls: 0 for no effect and ±100 for the full control effect
Target sequence (Q13526 whole entry, looked up): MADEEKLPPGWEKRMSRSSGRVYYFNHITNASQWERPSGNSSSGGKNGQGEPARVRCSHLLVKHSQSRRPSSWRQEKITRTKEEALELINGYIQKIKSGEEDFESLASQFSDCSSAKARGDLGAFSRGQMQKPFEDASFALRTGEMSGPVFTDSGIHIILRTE
Tb PGK inh = inhibitors of T. brucei phosphoglycerate kinase | PGK/GAPDH coupled, Kinase-Glo luminescence, 60 min | Potency, µM (doses to about 57.5 µM), inactives show at the highest dose activity change, negative = inhibition, actives largely listed as inhibitors | 0.043% of 380,000 active | AID 602233; note: % is set by controls: 0 for no effect and ±100 for the full control effect; nearly all actives have a fitted effect of over 60% in size
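Recombinant glycosomal PGK reaction used 1,3-bisphosphoglycerate generated in-well by GAPDH (100nM final) in 100mM TEA pH 7.6, 5mM MgCl2, 0.01% Tween-20. After 60 minutes at room temperature, ATP was read by Kinase-Glo Plus luminescence end-point.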
BCR signal inh = inhibitors of chronic active B-cell receptor signaling. AID 493014. Potency, µM (top dose mostly 46.1 µM), for inactives: at the highest dose activity change, negative = inhibition, actives largely listed as inhibitors. ABC-DLBCL IkBa-CBG/CBR reporter, luminescence ratio, 4 h. 0.05% of 340,000 active; active = well fitted inhibition curve with a large enough effect in the signal ratio, with a control signal flat, not every such curve was filed as active; inconclusive = small, poorly fitted or top-dose-only effect, or effect the other way, or a change in a side signal; the % refers to the signal ratio;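 note: plate controls were basal doxycycline-induced cells for no effect and cells given 10 µM MG132 for full effect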
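Doxycycline induced both beetle luciferases in TMD8 lymphoma cells; IKK-driven degradation limits the IkappaBalpha-fused green signal, while red luminescence normalises for cell number and nonspecific effects. Compounds tested up to 46 uM, 4 hrs.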
ERG-DNA inh = inhibitors of human ERG Ets domain-DNA interaction; fluorescence polarization, His-ERG Ets domain / labelled DNA; Potency, µM (doses to about 76.9 µM), inactives show at the highest dose FP activity, negative = inhibition, actives largely listed as inhibitors; 0.028% of 370,000 active; active = well fitted inhibition curve with a large enough effect in the polarisation, with a control signal flat; inconclusive = small, poorly fitted or top-dose-only effect, or effect the other way, or a change in a side signal; inactive = no such curve, though single readings can be large or run the other way; the % refers to the polarisation;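 note: polarization taken with two DNA probes labelled with fluorescein and Texas red; % of control where 0% means no effect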
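His-tagged ERG Ets domain (1 uM in the protein solution; 300mM KCl, 50mM Tris-HCl, 1mM EDTA, 1mM DTT, pH 7.5) received compound, then a probe mix of 5 nM fluorescein-DNA and 100nM Texas-615-DNA. Fluorescence polarization was read for both dyes.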
Starred values were filed as active, the others as inactive; i = inactive; ? = inconclusive; . = no result given; [ ] = dose if it differs, or a comment. A selection: hits, their analogues and other compounds. The true share with any hit is near 0.25%. Unless noted, calls come from the whole dose curve; as a rule, active = well fitted curve in the direction sought with a large enough effect; inconclusive = small, poorly fitted or top-dose-only effect, or another doubt; inactive = no such curve, though single readings can be large; an effect the other way counts as inactive or inconclusive. Potency is the fitted concentration of half-maximal effect.

SMILES | Tb PFK block | Pin1 inh | Tb PGK inh | BCR signal inh | ERG-DNA inh
CN(CC(=O)Nc1ccc(Cl)c(C(F)(F)F)c1)C(=O)Cn1cc([N+](=O)[O-])ccc1=O | -16.9% | -3.6% | -3.2% | -2.4% | 25.1µM*
COc1ccc(C2Nc3ccccc3C(=O)N2Cc2ccccc2)cc1COc1ccc(C)cc1 (stereo unspecified) | . | 8.3% | . | . | .
COc1ccc(Cn2ncc3c4sc(C)cc4n(C)c3c2=O)cc1 | . | 14.5% | . | . | .
COc1ccc(C2=Nn3c(nnc3-c3ccccc3F)SC2)cc1OC1CCOC1 (stereo unspecified) | 0.3% | -2.5% | -4.7% | -0.9% | .
CCOc1ccc(C2=Nn3c(nnc3-c3ccc(OC)cc3)SC2)cc1 | 1.9% | ? | -1.1% | 12.6µM* | -1.2%
CC(=O)Nc1ccc(-c2csc(NC(=O)C3CC(=O)N(c4ccc5c(c4)OCCO5)C3)n2)cc1 (stereo unspecified) | -4.1% | ? | -2.4% | 0.2% | 22.4µM*
C/C(CC(=O)Nc1ccc(Cl)cc1C(F)(F)F)=N\NC(N)=S | 0.0% | -0.3% | -1.0% | 11.2µM* | 0.6%
Cc1ccccc1NS(=O)(=O)c1ccc(OCCNS(C)(=O)=O)cc1 | 0.1% | -1.7% | i | -1.8% | 7.08µM*
COc1ccc(C2=Nn3c(nnc3-c3ccncc3)SC2)cc1 | -6.0% | 2.1% | -4.7% | -10.7% | 10.4%
Cc1ccc(S(=O)(=O)C(CNC(=O)Cc2ccc(Cl)cc2)c2cccs2)cc1 (stereo unspecified) | . | 1.2% | 9.2% | . | -0.6%
Cc1ccc(NC(=O)CN(C)C(=O)Cn2cc(C(F)(F)F)ccc2=O)cc1 | 9.4% | -3.8% | -8.3% | 0.1% | -11.5%
CC1=CC(C)(C)N(S(=O)(=O)c2ccc(F)cc2)c2ccc(C)cc21 | 1.0% | 0.7% | . | ? | .
O=S(=O)(c1ccc2c(c1)OCCO2)N1CCN(S(=O)(=O)c2ccc(F)cc2F)CC1 | . | -5.6% | . | . | .
CC1=CC(C)(C)N(S(=O)(=O)c2ccc(C)cc2)c2ccccc21 | 2.9% | ? | -9.6%[11.5 µM] | 23.1µM* | .
CNc1ccc2nc3ccccc3[n+](C)c2c1 | -23.7% | ? | -1.0% | ? | 5.01µM*
CCOc1ccc(CC(=O)NCc2ccc3c(c2)cc(C)n3C)cc1 | -0.1% | -11.5% | -0.8% | 2.2% | 39.8µM*
Oc1ccc(N2CCN(C(c3ccc(Cl)cc3)c3nnnn3Cc3ccc(F)cc3)CC2)cc1 (stereo unspecified) | . | 4.6% | . | . | .
COc1ccc(CC(=O)NCC(c2cccs2)S(=O)(=O)c2ccc(Cl)cc2)cc1 (stereo unspecified) | . | . | 3.16µM* | 10.6% | 3.8%
CCOC(=O)/C=C/c1cc(F)c(S(=O)(=O)N2CCN(S(=O)(=O)c3ccc4c(c3)OCCO4)CC2)cc1F | . | 2.6% | . | . | .
Nc1nc(NCc2ccc(Cl)c(Cl)c2)c2[nH]cnc2n1 | . | -7.7% | . | . | .
COc1ccc(C(=O)NCc2ccc3c(c2)cc(C)n3C)cc1 | -1.0% | ? | 2.3% | 8.4% | 31.6µM*
CC(=O)OCCn1c(C)[n+](CCOC(C)=O)c2cc(Cl)c(Cl)cc21 | -11.6% | -1.7% | -4.4% | -3.7% | -7.4%
Cc1onc(-c2ccccc2Cl)c1C(=O)NCc1ccc2c(c1)cc(C)n2C | 1.8% | ? | -1.5% | -7.4% | 25.1µM*
O=C(CN1CCCC1)Nc1ccc(Cl)cc1C(=O)c1ccccc1 | -0.1% | -11.4% | -3.2% | 4.3% | 12.6µM*
Cc1ccc(S(=O)(=O)NCc2ccc3c(c2)cc(C)n3C)cc1 | -1.4% | -2.4% | -11.0% | -1.0% | 7.08µM*
SMILES | Tb PFK block | Pin1 inh | Tb PGK inh | BCR signal inh | ERG-DNA inh
O=C1CCc2cc([S+](=O)([O-])NC3CCOCC3)ccc2N1 | . | 2.6% | . | . | .
NCCCC[C@H]1NC(=O)[C@H](CCC(=O)O)NC(=O)c2cc([N+](=O)[O-])cc(I)c2OCC[C@@H](C(N)=O)NC1=O | 4.6% | 14.1µM* | ? | 2.9% | 10.0%
C[C@H]1C=CC(=O)C[C@H]1c1c(F)cccc1Cl | . | 13.8% | . | . | .
COc1ccc2c(c1)C(C)=CC(C)(C)N2S(=O)(=O)c1ccc(NC(C)=O)cc1 | 3.2% | ? | -0.8% | 4.47µM* | 4.8%
Oc1ccc(N=Cc2ccc(OCc3ccccc3)cc2)cc1 | -11.6% | ? | ? | 10.3% | 14.1µM*
O=C(CCCl)Nc1cccc2cccnc12 | . | -2.5% | . | . | .
CC1=C(C#N)C(=O)N(C2CCS(=O)(=O)C2)C(=O)/C1=C\c1ccco1 (stereo unspecified) | 15.1µM* | . | . | 12.2% | .
O=C(O)c1cc(-c2ccco2)nc2ccccc12 | 1.2% | ? | ? | -3.3% | -0.5%
COc1ccc(S(=O)(=O)N2CCN(C(=O)C3COc4ccccc4O3)CC2)cc1 (stereo unspecified) | 26.9µM* | ? | ? | 1.3% | -0.1%
COc1cc2c(cc1OC)C(SC)=NC(C)(C)C2 | -9.4% | -0.1% | -13.1% | 16.4µM* | .
C[C@@H]1NC(=O)c2cc([N+](=O)[O-])cc(I)c2OCC[C@@H](C(N)=O)NC(=O)[C@H](CCCCN)NC1=O | 0.5% | -2.0% | -0.4% | -4.1% | 2.9%
COc1cc2ncnc(N(C)Cc3cccs3)c2cc1-c1ccc2c(c1)OCO2 | . | 5.8% | . | . | .
CNc1nc(-c2ccccc2)c(-c2ccccc2)s1 | . | -11.3% | . | . | .
O=c1c2ccccc2nc2sc(NCc3ccc([S+](=O)([O-])c4ccccc4)cc3)nn12 | . | -2.2% | . | . | .
N#CN1CCC(NC(=O)c2cccc(C(F)(F)F)c2)CC1 | . | -19.5% | . | . | .
CCCc1nnc2n1N=C(c1ccc(OC)c(OC)c1)CS2 | -2.6% | -7.7% | i | 13µM* | .
COc1cc(OC)cc(C(=O)NCc2ccc3c(c2)cc(C)n3C)c1 | 0.1% | 0.7% | -3.8% | 3.7% | -27.6%
CC(=O)OCCn1c2nc(=O)[nH]c(=O)c-2nc2cc(C)c(C)cc21 | -2.0% | -162.5% | -8.3% | 13.9% | 35.5µM*
C/C(CC(=O)Nc1ccc(Cl)cc1Cl)=N\NC(N)=S | 2.5% | -14.9% | 6.6% | -0.6% | 4.1%
COc1ccc(C2=Nn3c(nnc3-c3ccccc3F)SC2)cc1OC1CCCC1 | 0.7% | 9.9% | -1.4% | 5.8µM* | .
C=CCNC(=S)N/N=C/c1ccc(C(C)(C)C)cc1 | -5.1% | -0.8% | -4.1% | 11.2µM* | -4.6%
COc1ccc(OCC(O)CN2C(=O)c3ccccc3C2=O)cc1 (stereo unspecified) | -4.9% | ? | i | ? | 12.6µM*
COc1ccc(C2=Nn3c(nnc3-c3ccccc3)SC2)cc1OC | 4.1% | -0.6% | -5.5% | ? | 5.1%
Cc1ccc(C2=N/C(=C/N3CCOCC3)C(=O)O2)cc1 | 3.0% | -8.7% | 8.2% | 7.3% | -3.6%
O=C(NC1CC1)c1cc(-c2ccco2)nc2ccccc12 | -17.1% | 21.3µM* | ? | 0.2% | -5.2%
Cc1cccc2cc(/C=C3\N=C(c4ccccc4)OC3=O)c(N3CCOCC3)nc12 | 4.4% | 75.7µM* | -10.1% | -1.3% | -5.5%
C=CCNC(=S)N/N=C/c1cn(C)c2ccccc12 | -1.8% | 1.0% | 1.1% | 17.8µM* | 1.7%

High-throughput results from PubChem.
